From PubChem BioAssay (Tox21) come the findings set out here.

Test [1] is described as follows: qHTS assay for small molecules that induce genotoxicity in human embryonic kidney cells expressing luciferase-tagged ATAD5 (AID 651632). Also: nearly all actives have a fitted effect of over 15% in size. Also: potency is read from the fitted curve at half-maximal effect. An outline of the steps:
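Cells were seeded at 2,000 per well, dosed with compound, and incubated 16 hr at 37C in 5% CO2. Luciferase activity was then quantified after a 30 min room-temperature incubation with Amplite.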
On the technique in general: In qHTS, concentration-response curves come from the screen itself.

A short description of test [2]: qHTS assay for small molecule agonists of the p53 signaling pathway - cell viability (AID 651633; calls by dose curve;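 also: p53RE-bla HCT reporter cells with a stable beta-lactamase p53 reporter; series mostly up to about 83 µM; nearly all actives have a fitted effect of over 30% in size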). A digest of the protocol:
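p53RE-bla cells were treated with compound for 16 hours at 37 C. Cytotoxicity was then measured as CellTiter-Glo luminescence after 30 min at room temperature.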

Test [3] in a line: qHTS assay for small molecules that induce genotoxicity in human embryonic kidney cells expressing luciferase-tagged ATAD5 - cell viability (AID 651634; calls by dose curve; also: nearly all actives have a fitted effect of over 25% in size). An outline of the steps: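 Cells (HEK293T, luciferase-tagged ATAD5) are seeded at 2,000 per well, dosed with compound or DMSO vehicle, and incubated 15.5 hr at 37C and 5% CO2. CellTiter-Fluor is added for 30 min before fluorescence is measured.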

Test [4] in a line: qHTS assay for small molecule disruptors of the mitochondrial membrane potential - cell viability (AID 720634; calls by dose curve;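 also: human HepG2 liver cancer cells; series mostly up to about 83 µM; nearly all actives have a fitted effect of over 20% in size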). A digest of the protocol:
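Cytotoxicity was measured by ATP quantitation in HepG2 wells that had first been treated with compound for 1 hr and stained with m-MPI dye; CellTiter-Glo incubation was 30 min at room temperature.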

Test [5] in a line: qHTS assay for small molecule disruptors of the mitochondrial membrane potential (AID 720635). An outline of the steps:
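HepG2 cells exposed to compound 1 hr at 37C, then Mito-MPS dye 30 min. Ratio read of aggregate (540/590 nm) versus monomer (490/535 nm) fluorescence.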

Test [6] is described as follows: qHTS assay to test for compound auto fluorescence at 535 nm (green) in HepG2 cells (AID 720675).
Test [7] can be described thus: qHTS assay to test for compound auto fluorescence at 460 nm (blue) in HEK293 cells (AID 720678). A digest of the protocol:
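Blue read-out at excitation 405 nm and emission 460 nm follows overnight compound exposure of HEK293 cells at 37C in 5% CO2. Activity is given as auto fluorescence equivalency to triamterene.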

A short description of test [8]: qHTS assay to test for compound auto fluorescence at 590 nm (red) in HEK293 cells (AID 720679). An outline of the steps: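 Red channel, Ex/Em 540/590nm; signal expressed as equivalency to Rose Bengal sodium. HEK293, 2,000 cells/well, 10% dialyzed FBS; 23 nL compound pinned after 4-5 hr attachment; overnight 37C/5% CO2 before reading.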
The nature of test [9]: qHTS assay to test for compound auto fluorescence at 460 nm (blue) in HEK293 cell free culture (AID 720681). A digest of the protocol: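 Compounds were added to cell-free DMEM with 10% FBS and fluorescence read directly. The blue channel used 405 nm excitation and 460 nm emission, with triamterene as the reference fluorophore.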
The nature of test [10]: qHTS assay to test for compound auto fluorescence at 535 nm (green) in HEK293 cell free culture (AID 720682). An outline of the steps:
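DMEM + 10% FBS, cell-free; cpd or DMSO pinned in; Ex485/Em535 read; output as fluorescein-equivalent signal.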

The nature of test [11]: qHTS assay to test for compound auto fluorescence at 590 nm (red) in HEK293 cell free culture (AID 720683). An outline of the steps:
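Cell-free wells of DMEM with 10% FBS received compound, and intrinsic fluorescence was read at excitation/emission 540/590 nm. Values expressed as equivalence to Rose Bengal sodium.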

The nature of test [12]: qHTS assay to test for compound auto fluorescence at 590 nm (red) in HepG2 cell free culture (AID 720684). A digest of the protocol:
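Auto fluorescence equivalency versus Rose Bengal sodium, red channel Ex/Em 540/590 nm; compounds in cell-free MEM/10% FBS; DMSO vehicle control.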

The nature of test [13]: qHTS assay to test for compound auto fluorescence at 460 nm (blue) in HepG2 cell free culture (AID 720685). An outline of the steps: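 Cell-free plates of MEM plus 10% FBS received 23 nL compound or DMSO vehicle; blue-channel (405/460 nm) intensity scored against triamterene as reference fluorophore.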
Test [14] can be described thus: qHTS assay to test for compound auto fluorescence at 535 nm (green) in HepG2 cell free culture (AID 720686).
The nature of test [15]: qHTS assay to test for compound auto fluorescence at 460 nm (blue) in HepG2 cells (AID 720687). A digest of the protocol: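 HepG2 cells in MEM with 10% FBS, attached overnight at 37 C, were exposed to compound or DMSO for 1 hr at 37 C, 5% CO2. Blue fluorescence was read at 405/460 nm, with triamterene as reference fluorophore.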
For test [16], the target named is Glucocorticoid receptor (Homo sapiens) (UniProt P04150). Put plainly: qHTS assay to identify small molecule agonists of the glucocorticoid receptor (GR) signaling pathway (AID 720691; active = well fitted activation curve with a large enough effect in the signal ratio in the repeat runs, not every such curve was filed as active; the % refers to the signal ratio). An outline of the steps:
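Steps: seed GR-bla HeLa cells, incubate 4 h at 37 C/5% CO2; pin-transfer DMSO-dissolved compounds; incubate 18 h at 37 C; add LiveBLAzer B/G FRET substrate; after 2 h at room temperature, measure fluorescence.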

Test [17] has the same target. Put plainly: qHTS assay to identify small molecule antagonists of the glucocorticoid receptor (GR) signaling pathway (AID 720692; active = well fitted inhibition curve with a large enough effect in the signal ratio in the repeat runs, not every such curve was filed as active; the % refers to the signal ratio). A digest of the protocol: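 Antagonism was scored as loss of dexamethasone-driven (5 nM final) reporter signal in HeLa cells bearing a glucocorticoid response element–beta-lactamase construct, after 18 h compound exposure at 37 C and 2 h FRET substrate loading.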

Test [18] is described as follows: qHTS assay to test for compound auto fluorescence at 590 nm (red) in HepG2 cells (AID 720674). An outline of the steps: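 Fluorescence at 590 nm emission following 540 nm excitation was recorded from HepG2 wells one hour after compound transfer, with DMSO-only wells as vehicle and Rose Bengal sodium equivalency as the scale.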
Test [19] can be described thus: qHTS assay to test for compound auto fluorescence at 535 nm (green) in HEK293 cells (AID 720680).

Values without a mark were called inactive. Records with an inconclusive call do not appear. Calls of active or inactive are those of the source. Unless noted, calls follow the shape of the dose curve; as a rule, active = well fitted curve in the direction sought with a large enough effect in the repeat runs; inconclusive = weak or mixed curves; inactive = no such curve, though single readings can be large; an effect the other way counts as inactive or inconclusive.
% is scaled to controls: 0 for no effect and ±100 for the full control effect.

Chain of Glucocorticoid receptor (Homo sapiens) (P04150 whole entry, looked up): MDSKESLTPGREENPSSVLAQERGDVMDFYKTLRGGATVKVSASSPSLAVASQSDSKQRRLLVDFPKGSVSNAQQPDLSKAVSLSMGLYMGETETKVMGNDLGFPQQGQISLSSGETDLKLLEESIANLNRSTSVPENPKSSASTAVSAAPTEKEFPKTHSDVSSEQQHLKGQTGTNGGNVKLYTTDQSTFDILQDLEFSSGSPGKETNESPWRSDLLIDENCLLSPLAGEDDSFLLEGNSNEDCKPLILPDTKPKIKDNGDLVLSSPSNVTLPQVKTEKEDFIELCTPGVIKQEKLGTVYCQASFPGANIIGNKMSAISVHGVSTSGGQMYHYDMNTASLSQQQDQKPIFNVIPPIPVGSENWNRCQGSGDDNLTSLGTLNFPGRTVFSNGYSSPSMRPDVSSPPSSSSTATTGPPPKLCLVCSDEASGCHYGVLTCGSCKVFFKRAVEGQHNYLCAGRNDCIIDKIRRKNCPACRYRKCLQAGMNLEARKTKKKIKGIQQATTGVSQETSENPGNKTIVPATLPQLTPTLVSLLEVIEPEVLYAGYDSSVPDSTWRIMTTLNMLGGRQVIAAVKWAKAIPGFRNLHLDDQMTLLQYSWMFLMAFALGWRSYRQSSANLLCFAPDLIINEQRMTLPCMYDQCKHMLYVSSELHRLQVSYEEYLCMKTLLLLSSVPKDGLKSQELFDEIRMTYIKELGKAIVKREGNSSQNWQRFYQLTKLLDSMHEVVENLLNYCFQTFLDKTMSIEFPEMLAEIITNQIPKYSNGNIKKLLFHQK

For `O=C1N(c2ccccc2)c2ccccc2C1(Cc1ccncc1)Cc1ccncc1`, the Potency entry in test [1], in test [2], in test [3], in test [4], in test [5] and in [16] was “inactive” each time. Besides, in test [17], the Potency entry is “inactive”. Moreover, the outcome in [6], in test [7], in test [8], in [9], in test [10] and in [11] was inactive. Also, the compound was classed as inactive in test [12], in test [13], in test [14] and in [15].

As to `CCNCCO`, the Potency result in test [1], in test [2], in [3], in test [4], in test [5] and in test [16] was “inactive” each time. Also, the Potency entry in [17] is “inactive”. The call in [18], in test [6], in test [7], in [8], in [9] and in [10] was inactive. Besides, the call in [11], in test [12], in test [13], in test [14] and in [15] was inactive.

With `CCOc1ccc(NC(N)=O)cc1`, the Potency entry in test [1], in [2], in test [3], in test [4], in test [16] and in test [17] was “inactive” in each case. Moreover, the outcome in [18], in [6], in test [7], in [19], in [9] and in test [10] was inactive. Besides, the result in test [11], in test [12], in test [13], in test [14] and in test [15] was inactive.

For `CC(C)C[C@H](NC(=O)OCC1c2ccccc2-c2ccccc21)C(=O)O`, the Potency in [1] is 12.2 µM (active). The Potency entry in test [2], in test [3], in test [4] and in [17] was “inactive” in each case. Further, the compound was classed as inactive in [18], in [6], in [7], in test [8], in test [19] and in [9]. Further, the compound was classed as inactive in test [10], in test [11], in [12], in test [13], in test [14] and in test [15].

As for `O=C(O)c1ccccc1Nc1cc(Cl)ccc1C(=O)O`, the Potency entry in test [1], in [2], in test [3], in test [4], in test [5] and in test [16] was “inactive” throughout. The Potency result in test [17] was “inactive”. The compound was called inactive in [18], in [6], in test [8], in test [19], in test [9] and in test [10]. Further, the compound was classed as inactive in test [12], in test [13] and in [14].

In the case of `CCCCCCCOC(=O)CCC`, the Potency result in [1], in test [2], in test [3], in test [4], in test [5] and in [16] was “inactive” each time. The compound was classed as inactive in [18], in [6], in test [7], in test [8], in test [19] and in [10]. The outcome in [12], in test [13] and in [14] was inactive.

Regarding `NS(=O)(=O)c1cc(-c2nn[nH]n2)c(NCc2cccs2)cc1Cl`, the Potency entry in [1], in test [2], in test [3], in test [4], in test [16] and in test [17] was “inactive” in each case. Moreover, the result in [18], in [6], in test [7], in test [8], in [19] and in test [9] was inactive. For the same compound, the outcome in [10], in test [11], in [12], in test [13], in test [14] and in [15] was inactive.

Take `Cn1cnc2c(F)c(Nc3ccc(Br)cc3Cl)c(C(=O)NOCCO)cc21`: the Potency result in test [1], in test [2], in [3], in test [4] and in test [16] was “inactive” each time. Moreover, the call in test [18], in test [6], in [7], in [8], in [19] and in test [9] was inactive. Besides, the outcome in [10], in test [11], in test [12], in test [13], in [14] and in test [15] was inactive.

On to `CCOC(=O)[C@H](CCc1ccccc1)N[C@@H](C)C(=O)N1Cc2cc(OC)c(OC)cc2C[C@H]1C(=O)O`, for which the Potency result in [1], in test [2], in test [3], in [4] and in test [5] was “inactive” each time. Moreover, the outcome in test [18], in test [6], in [7], in test [9], in test [10] and in [11] was inactive. Also, the compound was classed as inactive in test [12], in test [13], in test [14] and in test [15].

`NC(=O)Cc1cccc(C(=O)c2ccccc2)c1N`: the Potency entry in test [1], in test [2], in [3], in test [4], in [5] and in [16] was “inactive” in each case. Moreover, in test [17], the Potency result is “inactive”. In addition, the call in test [18], in test [6], in test [7], in test [8], in [19] and in test [10] was inactive. Besides, the compound was called inactive in test [11], in test [13], in [14] and in test [15].

For `c1ccc(CN(CC2=NCCN2)c2ccccc2)cc1`, the Potency entry in test [1], in test [2], in test [3], in test [4] and in test [5] was “inactive” throughout. For the same compound, the call in test [18], in test [6], in test [7], in test [19], in test [9] and in test [10] was inactive. Moreover, the call in [11], in [12], in test [13], in test [14] and in test [15] was inactive.

On to `NC(Cc1ccc(F)cc1)C(=O)O` (stereo unspecified), for which the activation in test [1] was 3.53% [at 8.08 µM]; in [16], -7.29% [at 6.9 µM]. Moreover, the activity change, negative = cytotoxicity in test [2] was 33% [at 8.08 µM]; in [4], -3.31% [at 8.08 µM]. In [3], the activity, negative = cytotoxicity was 10.7% [at 8.08 µM]. Further, the fluorescence, relative to Rose Bengal in test [18] is 0.0373% [at 3.72 µM]. For the same compound, the fluorescence, % of fluorescein control was -0.0482% [at 3.72 µM] in test [6] and -0.0064% [at 3.72 µM] in [14]. Also, the fluorescence, % of triamterene in test [7] was -0.105% [at 3.72 µM]. Moreover, the fluorescence, % of fluorescent control in test [8] was 0.0934% [at 3.72 µM]; in [9] it was -0.189% [at 3.72 µM]; in [13], -0.0373% [at 3.72 µM]; in test [15], -0.0921% [at 3.72 µM]. Also, the fluorescence, % of fluorescein in test [19] is 0.0426% [at 3.72 µM]. The activity change in test [10] is 0.0132% [at 3.72 µM]. Also, in test [12], the fluorescence, % of Rose Bengal was -0.117% [at 3.72 µM].

For the compound `Cc1c(C(=O)NCCO)[n+](=O)c2ccccc2n1[O-]`, the Potency result in test [1], in test [2], in test [3], in [4], in [5] and in test [17] was “inactive” in each case. Also, the call in test [6], in test [7], in test [8], in test [19], in test [9] and in test [10] was inactive. Further, the call in test [11], in test [12], in [13] and in test [14] was inactive.

Turning to `CC1(C)C(=O)N(Cl)C(=O)N1Br`, the Potency result in test [1], in [2], in test [3], in [4] and in test [17] was “inactive” each time. For the same compound, the outcome in test [18], in test [6], in [8], in test [19], in test [9] and in [10] was inactive. Moreover, the compound was called inactive in test [11], in [12], in test [13], in test [14] and in test [15].
